Bioassay records: PubChem BioAssay, National Center for Advancing Translational Sciences (NCATS)
Only some compounds are listed: those with a hit (about 19% of all), similar ones and a draw of the others.
DT40 TDP1 CPT = qHTS for Inhibitors of human tyrosyl-DNA phosphodiesterase 1 (TDP1): qHTS in cells in presence of CPT; chicken DT40 Tdp1-/-;hTDP1 cells + 20 nM CPT, ATP luminescence, 48 h; 420,000 tested, 12% active; Potency, µM (highest dose often 46.2 µM), without a hit: top-dose activity change, negative = growth inhibition, actives largely listed as inhibitors; note: potency is the fitted concentration of half-maximal effect; nearly all actives have a fitted effect of over 55% in size
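Cell growth measured by CellTiter-Glo luminescence after a minimum 48 h, 37 C compound exposure with 20 nM CPT in Tdp1-knockout DT40 cells stably expressing hTDP1, seeded 400/well; qHTS titration format.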
HT1080 IDH1KD tx = qHTS for induction of synthetic lethality in tumor cells producing 2HG: qHTS for the HT-1080-IDH1KD cell line; AID 686971, 2013; Potency, µM (doses to about 46.1 µM), inactives show at the highest dose activity, negative = toxicity, usual class: cytotoxic; 360,000 tested, 2% active; HT-1080 IDH1 knockdown viability, ATP luminescence, 48 h;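 note: potency is the fitted concentration of half-maximal effect; 0% = DMSO wells and -100% = cell-free medium wells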
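Cytotoxicity counter-line: IDH1KD HT-1080, 48 h, CellTiter-Glo. Curves classed by r2, magnitude and activity.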
HT1080-NT tox = qHTS for induction of synthetic lethality in tumor cells producing 2HG: qHTS for the HT-1080-NT fibrosarcoma cell line; HT-1080-NT fibrosarcoma viability, CellTiter-Glo ATP luminescence, 48 h; Potency, µM (series often up to 46.1 µM), without a hit: top-dose activity, negative = less viability, usual class: cytotoxic; 360,000 tested, 1.6% active; AID 686970, 2013;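 note: NT is the 2HG producing partner of a matched IDH1 knockdown line; potency is the fitted concentration of half-maximal effect; 0% = DMSO-treated cells and -100% = media-only wells without cells; nearly all actives have a fitted effect of over 55% in size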
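Luminescent CellTiter-Glo readout after 48 hours of compound exposure at 37 degrees C defined viability of HT-1080-NT cells. Activity was normalized to DMSO wells and cell-free media wells; concentration-response curves were fitted and assigned curve classes.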
TDP1 cell noCPT = qHTS for Inhibitors of human tyrosyl-DNA phosphodiesterase 1 (TDP1): qHTS in cells in absence of CPT; Potency, µM (series often up to 46.2 µM), for the others: at the top dose activity change, negative = growth inhibition, hits mostly inhibitors; DT40 Tdp1-/- hTDP1 cells, no CPT, ATP luminescence, 48 h; 420,000 tested, 15% active; note: potency is the fitted concentration of half-maximal effect; nearly all actives have a fitted effect of over 55% in size
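Compound effects on proliferation are scored in DT40 Tdp1-/-;hTDP1 cells in the absence of CPT. ATP levels (CellTiter-Glo luminescence) are recorded after a ≥48 hr, 37 °C incubation.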
IL-1B inflam inh = qHTS for Inhibitors of Inflammasome Signaling: IL-1-beta AlphaLISA Primary Screen; 360,000 tested, 4.7% active; activity change, % at 57.5 µM; AID 743279, 2014; THP-1 LPS/ATP IL-1B secretion, AlphaLISA, 16 h; hits give low values; in the data active = activity change below about -50%; inconclusive = mostly about -30% to -49%
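THP-1 cells pretreated 1 hr with compounds (up to 57.5 uM final), then stimulated with LPS (250 ng/mL final) plus ATP (1.25 mM final); secreted IL-1B measured by AlphaLISA after 16 hr, decreased signal indicating inhibition.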
ELG1 DNA repair = qHTS screen for small molecules that inhibit ELG1-dependent DNA repair in human embryonic kidney (HEK293T) cells expressing luciferase-tagged ELG1; HEK293T ELG1-luciferase reporter, luminescence, 16 h; DNA damage induced by 5-fluorouridine; Potency, µM (highest dose often 46.1 µM), for the others: at the top dose activity change, negative = inhibition, most hits filed as inhibitors; 330,000 tested, 2.3% active; note: potency is the fitted concentration of half-maximal effect; nearly all actives have a fitted effect of over 55% in size
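Cells (2,000 per well) received 5-fluorouridine plus test compound or DMSO and were incubated 16 hr at 37 °C, 5% CO2. Luciferase activity was read by luminescence 30 min after ONE-Glo addition; signal suppression marked inhibition of damage-induced ELG1 function.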
The depositor's hits bear a star; i = inactive; ? = inconclusive; nt = no result shown; [ ] = another dose, or the depositor's remark. Unless noted, calls come from the whole dose curve; as a rule, active = well fitted curve in the direction sought with a large enough effect; inconclusive = small, poorly fitted or top-dose-only effect, or another doubt; inactive = no such curve, though single readings can be large; an effect the other way counts as inactive or inconclusive. Unless noted, % is set by controls: 0 for no effect and ±100 for the full control effect.

SMILES	DT40 TDP1 CPT	HT1080 IDH1KD tx	HT1080-NT tox	TDP1 cell noCPT	IL-1B inflam inh	ELG1 DNA repair
CN(C)CCOc1ccc(-c2c(-c3ccccc3)sc3ccccc23)cc1	10µM*	?	?	6.5µM*	?	?
O=C(CC1SC(N2CCCCC2)=NC1=O)Nc1cccc(C(=O)N2CCCC(C(F)(F)F)C2)c1 (stereo unspecified)	?	0%	2%	-15%	36	nt
CCOc1cccc(/C=N/NS(=O)(=O)c2ccc(C)c([N+](=O)[O-])c2)c1O	6%	-8%	-15%	-2%	65	9%
CCCNc1c(NS(=O)(=O)c2ccc3c(c2)CCCC3)c(=O)oc2ccccc12	4%	4%	5%	?	5	?
O=C(NC(=S)NNC(=O)c1ccco1)c1ccccc1	?	?	-25%	16µM*	102	-10%
CC(C)(C)c1ccc(CC(=O)N2CCC2(C)C(=O)Nc2cnc3ccccc3c2)cc1 (stereo unspecified)	21µM*	?	?	12µM*	-10	nt
O=C(O)CN1C(=O)C2C3CCC(C3)C2C1=O (stereo unspecified)	?	-2%	5%	-13%	-9	nt
CCn1cc(C(=O)N2CCc3ccccc32)c(=O)c2cc(S(=O)(=O)N3CCCCCC3)ccc21	-20%	0%	-8%	-11%	-13	?
CCOc1ccc(/C=C2\SC(N3CCc4ccccc4C3)=NC2=O)cc1	29µM*	-22%	?	21µM*	-54*	-17%
Cc1ccc(S(=O)(=O)Nc2ccc(C(=O)N3CCCC3)cc2)cc1	-18%	8%	4%	-21%	i	3%
CCn1cc(C(=O)NCCc2ccc(Cl)cc2)c(=O)c2cc(S(=O)(=O)N3CCCCCC3)ccc21	-12%	nt	nt	1%	nt	nt
CCC1CCc2sc(C(=O)N(C)CC(=O)Nc3ccc(OC)cc3)cc2C1 (stereo unspecified)	?	22%	6%	21µM*	-3	-1%
CCN1C(=O)[C@H]2[C@@H](c3ccc(-c4ccc(F)cc4)c(OC)c3)N[C@@](C)(C(=O)OC)[C@H]2C1=O	13µM*	5%	-7%	?	-16	5%
COCCn1c(=O)[nH]c2cc(C(=O)N3CCN(c4ccccc4)CC3)ccc2c1=O	-29%	1%	1%	?	4	-12%
COCCN(CCOC)S(=O)(=O)c1ccc(C(=O)Nc2sc3c(c2C(N)=O)CCCCC3)cc1	-28%	-2%	-1%	?	-5	?
O=C(COc1ccc(F)cc1)NC1CC(=O)N(c2ccc3c(c2)OCCO3)C1 (stereo unspecified)	-14%	nt	nt	-22%	nt	nt
CSc1nnc(C)c(=O)n1COC(=O)/C=C/c1ccc2c(c1)OCO2	-2%	-3%	13%	-20%	-5	12%
COc1ccc(N(C(=O)CNC(=O)c2ccco2)C(C(=O)NC2CCCCC2)c2ccco2)cc1 (stereo unspecified)	-16%	20%	15%	-4%	-6	1%
O=C(CSc1nnc(CNC(=O)c2ccco2)o1)Nc1cccc(Cl)c1	7%	19%	11%	3%	0	6%
CCC(=O)c1cc(Br)ccc1OCC(=O)N1CCN(S(=O)(=O)c2ccccc2)CC1	?	2%	0%	23µM*	-58*	nt
Cn1c(NCc2ccccc2F)nc2cc(-c3ccsc3)sc2c1=O	?	-26%	?	23µM*	3	nt
Cc1ccc2[nH]c3c(=O)n(CC(=O)N4CCCCC4)ncc3c2c1	-16%	nt	nt	17%	nt	nt
CCOC(=O)C1=C(C)N=C2SC(C(=O)OC)=CC(=O)N2C1c1ccc(F)cc1 (stereo unspecified)	?	-18%	0%	?	-61*	-7%
O=C(ONC1=NCCCCC1)c1ccc(Cl)cc1	21µM*	23µM*	16µM*	15µM*	-17	5%
Cc1cccc(NC(=S)N(Cc2ccc(Cl)cc2)Cc2ccc(C(=O)O)cc2)c1	18%	-12%	-1%	-18%	-6	?
SMILES	DT40 TDP1 CPT	HT1080 IDH1KD tx	HT1080-NT tox	TDP1 cell noCPT	IL-1B inflam inh	ELG1 DNA repair
O=Cc1s/c(=N\S(=O)(=O)c2ccccc2)n(CCCCl)c1Cl	0.52µM*	7.3µM*	7.3µM*	0.73µM*	-102*	?
COc1ccc(NC(=O)c2cccc(S(=O)(=O)Nc3ccc(Br)cc3)c2)cn1	?	?	?	23µM*	-80*	?
CCc1nc2c(OCc3ccc(Cl)cc3)cccn2c1N(C=O)Cc1ccc(OC)cc1	21µM*	?	?	?	0	nt
O=C1/C(=C/c2ccncc2)SC(=S)N1Nc1ccccc1	?	5.8µM*	?	?	nt	-17%
Cc1ccc(Cl)cc1NC(=S)NCCCSC1CCCCC1	?	18µM*	-30%	18µM*	-101*	-30%
[O-]/[N+](=C/c1ccc(F)cc1)c1ccc(Cl)cc1	16µM*	3%	2%	9.2µM*	7	?
O=C(Nc1nccs1)c1ccc(-c2ccccc2Cl)o1	?	26%[9.24 µM]	?	?	-89*	?
c1ccc(Cn2c(CN3CCCC3)nc3ccccc32)cc1	?	-7%	-5%	16µM*	-20	-2%
CS(=O)(=O)Nc1ccc(C(=O)Nc2ccc(S(=O)(=O)N3CCCC3)cc2)cc1	-10%	-4%	-8%	?	-11	?
